According to ChEMBL document CHEMBL3988442, “University of Dundee, Small-Polar-MMV Screening Library” (2021):
Screen size: about 48,000 compounds; about 13,000 (27%) showed an effect of 50% or more. The list shows a part of the results.

System: Wolbachia pipientis
Assay: Anti-Wolbachia Cell-Based Screen
Type: functional
Design: scale not given: in the data most compounds retested in dose-response had high values
Conditions: 5 µM

Compound	Percent Effect [%]
CCN(C)C(=O)CCC(=O)c1cccs1	14.3
Cc1cccc(C(C(=O)N(C)CCc2cn[nH]c2)N(C)C)c1 (configuration not stated)	-40.91
CC(=O)N1CCc2[nH]cnc2C12CCN(CC1CCOC1)CC2 (configuration not stated)	-0.2967
Cc1nc(CN2CCCN(CC(=O)N(C)CCC#N)CC2)no1	3.648
N#Cc1cccc(CN(CC(=O)N2CCCC2)CC2CCCO2)c1 (configuration not stated)	11.29
CCCNC(=O)CNc1cc(C(=O)N2CCSCC2)ccc1C	-10.89
CC(C)c1nnc2n1CCN(CC(=O)Nc1nncs1)C2	3.103
OC(CNCCn1cccn1)COc1cccc(C(F)(F)F)c1 (configuration not stated)	6.446
O=C(NS(=O)(=O)Cc1cc(-c2ccccc2)no1)C1CCOCC1	-7.495
O=C(c1ccc(-n2cnnc2)cc1Cl)N1CCCC2(CCNC2)C1 (configuration not stated)	-4.992
Cc1[nH]c(=O)[nH]c(=O)c1CN1CCCC(CCc2ccccc2)C1 (configuration not stated)	-19.89
Cn1ccc(C(=O)N2CCC3(CCN3c3ncccn3)C2)n1.O=C(O)C(F)(F)F (configuration not stated)	111.1
Cc1csc2c(C3CCCN(C(=O)Cn4cncn4)C3)nc(C)n12 (configuration not stated)	83.22
CCN1CCO[C@]2(CCC[C@H]2COCc2csc(C)n2)C1.O=C(O)C(F)(F)F.O=C(O)C(F)(F)F	-10.73
Cc1nccc(C2CCCN(C(=O)c3cncnc3)C2)n1 (configuration not stated)	134.6
O=C(O)CCc1cc2n(n1)CCCN(C(=O)c1ccc(Cl)s1)C2	-14.6
Cn1cc(CN2C[C@@H]3CCCO[C@@H]3[C@H](NC(=O)CC3CC3)C2)cn1.O=C(O)C(F)(F)F	-5.365
CNC(=O)[C@@H]1COC[C@H]2CN(C(=O)c3ccc(C)c(C)c3)C[C@H]21	-0.6496
Cc1csc(N2CCCN(C(=O)c3c(C)oc(C)c3C)CC2)n1	12.08
CCn1ccnc1CN1CCN(CCOc2ccccc2OC)CC1	1.541
Cc1nnc(NCC2(c3ccccc3)CCC2)c(C#N)c1C	7.557
CCCc1cc(NCc2nc(COC)no2)n2nccc2n1	-5.978
O=C(NC1CC1)c1ccnc(N2CCOC(c3ccc(Cl)cc3)C2)c1 (configuration not stated)	-21.25
CNc1nc(C2CCCN2)nc2c1CCN(S(=O)(=O)C1CCCCC1)C2.Cl (configuration not stated)	89.64
CC(=O)c1cccc(NC(=O)Cn2cnc(-c3ccccc3)cc2=O)c1	-1.653

Compound	Percent Effect [%]
O=C(Nc1ccc2ncccc2c1)C1CC(=O)N(Cc2ccccn2)C1 (configuration not stated)	-4.026
Cc1nn(C)c(Cl)c1C1CCCN1CC(=O)NCc1ccccn1 (configuration not stated)	-3.313
COc1ccc2c(c1)OCC(Cc1ccc(CN)cn1)C2 (configuration not stated)	-20.89
CCc1cc(CNC(=O)N2Cc3ccccc3N(C)CC2C)on1 (configuration not stated)	12.48
CCOc1cc(F)ccc1NC(=O)NCC(c1cnn(C)c1)N(C)C (configuration not stated)	4.743
Cc1cc(CCC(=O)Nc2nncs2)nc(C2CCCN2)n1.Cl (configuration not stated)	92.36
Cc1nc(-c2ccccc2)sc1C(=O)N(C1CC1)C1CC(=O)NC1=O (configuration not stated)	-7.701
Cc1nc(-c2noc3ccc(C(=O)NCCN4CCOCC4)cc23)cs1	-14.65
COC(=O)CNC(=O)C(C)Oc1ccccc1C(F)(F)F (configuration not stated)	-20.43
CSc1sc(NC(=O)Cc2c(C)nc(C)[nH]c2=O)nc1C	-3.918
Clc1ccc(-c2cnc(CNC3CCc4ncnn4C3)o2)cc1 (configuration not stated)	-3.633
NC(=O)[C@H]1CCCN(c2nccc(-c3ccncc3)n2)C1	103.3
O=C(NCCCNCC1CNc2ccnn2C1)c1ccccc1 (configuration not stated)	-22.14
COC(=O)c1sc(C(NC(=O)c2ccccc2)C2CC2)nc1C (configuration not stated)	-18.8
CC1CCCN1C1CCN(C(=O)c2cccc(-c3ccoc3)c2)CC1 (configuration not stated)	2.618
CC(=O)c1c(O)ccnc1C(F)(F)F	-30.29
Cc1nc(C)c(C)c(NCc2cnn3cccnc23)n1	-1.599
COCc1csc(NC(=O)NCc2ncccc2C)n1	-7.53
CN1CC2(CCCN(Cc3cccc(CCN)c3)C2)OC1=O (configuration not stated)	105.3
CNc1ncc(CN(C)C2CCN(C(C)C)CC2)cn1	131.8
CC(C)(C)n1cc(CNc2ccc(CNS(C)(=O)=O)cc2)cn1	115
Cc1nc2c(c(=O)n1C)CCN(C(=O)CCc1ccccc1O)CC2	-32.69
CC1CCCCN1C1CN(C(=O)c2sccc2S(N)(=O)=O)C1 (configuration not stated)	5.602
CNC(=O)c1ccc(C(=O)N2CCCC(n3ccnc3)C2)cn1 (configuration not stated)	118
CCN(CC)[C@@H]1CN(C(=O)c2ccc(C#N)cc2)[C@@H]2CCCO[C@H]12.O=C(O)C(F)(F)F	-2.681

Compound	Percent Effect [%]
CN(C(=O)NC1CC1)C1CCN(c2ccc(Cl)cc2)CC1	95.01
Cc1ccc(F)cc1S(=O)(=O)NCc1cccc(C(=O)N2CCCC2)c1	74.77
O=C(NCC1(C(=O)O)CCC1)c1nnn(-c2ccc(F)cc2)c1C1CC1	4.547
Cc1ccc(CC(=O)N2CCC(c3nnc4n3CCC4)CC2)cc1	-4.36
C/C=C(/C)C(=O)NS(=O)(=O)c1ccc(C(F)(F)F)cn1	4.736
CC(=O)N1CC2C[C@]2(NC(=O)c2ccco2)C1 (some centres not stated)	-12.88
CC(C)c1nc2c(n1C)CCN(CC(=O)Nc1ccc(Cl)cn1)C2	6.553
CCN1CCCCC1C(=O)N1CCC(OC2CCCC2)CC1 (configuration not stated)	102.5
CN(C)S(=O)(=O)NC(=O)CC(c1ccccc1)C(F)(F)F (configuration not stated)	-3.128
Cc1nnc(CN(C)Cc2ccc(C(=O)Nc3sccc3C#N)cc2)o1	8.936
CC(C)N(C)C[C@H]1OC[C@@H]2CCN(Cc3cccc(C#N)c3)C[C@@H]21.O=C(O)C(F)(F)F.O=C(O)C(F)(F)F	7.862
CCS(=O)(=O)N1Cc2c(Cn3cccc3)nn(C(C)C)c2C1	3.857
N#Cc1cccc(N2CCC3(CCC(=O)N(CC(N)=O)C3)CC2)n1	-17.91
CCS(=O)(=O)c1ccc(N2CCC(NC(=O)C3CCCCC3)CC2)cc1	14.13
Cc1cnc2n(c1=O)C(CC(=O)NCc1cc(-c3cccs3)on1)CS2 (configuration not stated)	-18.75
CNC(=O)c1cnc(/C=C/c2cc(OC)cc(OC)c2)s1	5.835
COc1c(CNC2CCN(C(=O)C3CC3)CC2)c(C(C)C)nn1C	2.531
COC[C@@]12CC[C@@H](N3CCOCC3)C[C@H]1CCN(c1ncccc1Cl)C2	19.13
CCc1ccc2c(c1)C(CCNC(=O)Cc1cccc(F)c1)C(=O)N2 (configuration not stated)	1.678
COc1ccc(CN2CCC3(CC2)CC(CC(=O)NC(C)C)CO3)cc1.O=C(O)C(F)(F)F (configuration not stated)	102.4
Cc1nc(C(C)C)sc1C(=O)N1CCC(N2CCSCC2)CC1	96.22
O=C(O)C(F)(F)F.O=C(c1ccoc1)N1C[C@@H]2[C@@H](C1)OCC(=O)N2Cc1cccnc1	-4.595
Cc1cc(N[C@H]2CCCN(Cc3ccccc3)C2)n2nc(C)cc2n1	-7.34
Cc1ccc(CN(Cc2ccccn2)C(=O)CCC2CCCN(C)C2)s1 (configuration not stated)	-9.083
CN(Cc1cccc(-n2cccn2)c1)Cc1cccs1	32.49

Compound	Percent Effect [%]
CNC(=O)[C@H]1CO[C@H]2CCN(c3ncc(F)cn3)C[C@H]2C1.O=C(O)C(F)(F)F	80.41
CCOC(=O)CC1CCCCN1C(=O)c1cnc(C)cn1 (configuration not stated)	6.285
CN(C)c1cc(C(=O)N2CCCCC2CNS(C)(=O)=O)ccn1 (configuration not stated)	130
COc1ccncc1NC(=O)C1(c2ccc(F)cc2)CCC1	-2.782
COCCN1C[C@H]2CN(C(=O)c3ccc4c(c3)OCO4)CCN2C1=O	-8.36
N#Cc1cccc(Cl)c1NCCCc1nc(=O)[nH][nH]1	-19.22
CC(CNC(=O)N1CCN(c2cnccn2)CC1)Cc1cccs1 (configuration not stated)	-7.53
O=C(NC[C@H]1CC[C@H](c2ccnc3ncnn32)CC1)C1CC1	132.8
COCCN(C)C[C@H]1CC[C@@H](Cc2ccc3c(cnn3C)c2)O1	-8.226
Cc1ccccc1N1CCN(C(=O)CSc2ccncc2)CC1=O	-3.872
CCOCc1nn(CC2CC2)c2c1CN(Cc1ccco1)CC2.O=C(O)C(F)(F)F	-45.76
CCc1ncc2c(n1)CN(Cc1cccc3c1OCCO3)CC2	-19.5
CCNC(=O)C1CN(Cc2c(-c3cc(C)on3)nn(C)c2Cl)CCO1 (configuration not stated)	-15.99
Cc1nnc([C@@]23CCO[C@@H]2CCN(Cc2ccc4c(c2)OCO4)C3)o1	107.4
Cc1cc(C(=O)N2CCC3(CC2)CC(c2cccnc2)C(=O)N3)no1.O=C(O)C(F)(F)F (configuration not stated)	102.9
COc1cc2nc3n(c(=O)c2cc1OC)CCN(C(=O)C1CC1)CC3	109.5
O=C(Cn1ncc(N2CCNCC2)cc1=O)NCCc1ccc(F)cc1	-10.43
CC(Cn1cncn1)NC(=O)c1cn(Cc2ccccc2F)nn1 (configuration not stated)	8.945
CC(C)c1nc(C2CCCN2CCOCC2CC2)no1 (configuration not stated)	114
N#CCCN(CC1CCOC1)S(=O)(=O)c1cccc(Cl)c1 (configuration not stated)	-9.345
CC(=O)Nc1cc(-c2cccc(F)c2F)n[nH]1	88.91
COc1cnc(N2C[C@@H](CN3CCOCC3)[C@@H](CO)C2)nc1	-6.772
